Activity calls are given as the source filed them. A call without a number means that no potency is given here. Calls come from the whole dose curve; as a rule, active = well fitted curve in the direction sought with a large enough effect; inconclusive = small, poorly fitted or top-dose-only effect, or another doubt; inactive = no such curve, though single readings can be large; an effect the other way counts as inactive or inconclusive.

Experimental findings from PubChem BioAssay (NCATS) are described below.

Sequence of Single-stranded DNA cytosine deaminase (Homo sapiens) (Q9GZX7 whole entry, looked up): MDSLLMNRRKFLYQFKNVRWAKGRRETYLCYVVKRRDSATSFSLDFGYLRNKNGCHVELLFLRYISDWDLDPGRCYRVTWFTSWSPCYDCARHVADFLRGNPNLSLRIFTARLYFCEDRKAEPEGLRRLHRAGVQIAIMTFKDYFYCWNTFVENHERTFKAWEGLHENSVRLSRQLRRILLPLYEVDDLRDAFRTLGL

Test system in the first experiment: not listed separately
Kind of experiment: Validation qHTS assay for inhibitors of Activation Induced Cytidine Deaminase (AID): UDG Counterscreen signal (AID 1347427). As to conditions: biochemical UDG counterscreen, fluorescence signal; series mostly up to 115 µM. The method in brief:
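Counterscreen read of UDG activity (2 U/mL, 4/3x) in the FRET deamination format with AID (1 uM, 4/3x), DJC20/DJC23 substrates (250 nM, 4x), 4 h at room temperature. NaOH stop, fluorescence at 560 ex/665 em.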
Background: qHTS replaces the single test concentration by a dilution series.
For `C=CC(C)=C[C@@]1(C)SC(=O)C(C)=C1O`, the Potency result is “inactive”.
Regarding `CCN1/C(=C/C(C)=O)Sc2ccc(OC)cc21`, the Potency result is “inactive”.
Still for that read-out and setting: for `Nc1nc(SCc2ccc([N+](=O)[O-])cc2)c2ncn([C@@H]3O[C@H](CO)[C@@H](O)[C@H]3O)c2n1` the value was “inactive”; for `CCC1C(=O)OCC1Cc1cncn1C` (configuration not stated), “inactive”.
Take `CC(N)C(=O)OC(C)(C)Cc1ccc(Cl)cc1` (configuration not stated): the Potency result was “inactive”.
The same measure, in the same setting: the entry for `CN1[C@@H](CC(=O)c2ccccc2)CCC[C@H]1C[C@H](O)c1ccccc1` is “inactive”; for `Fc1cccc(/C=N/N=C/c2cccc(F)c2)c1` it is “inactive”.
The same measure, in the same setting: the entry for `Cn1cc(C2=C(c3ccc(Cl)cc3Cl)C(=O)NC2=O)c2ccccc21` is “inactive”.
On to `Oc1cc2c(cc1O)CN(C(=S)NCCc1ccc(Cl)cc1)CCC2`, for which the Potency result was “inactive”.
The same measure, in the same setting: for `Cc1cc2c(cc1Cl)N(C(=O)Nc1ccc(Oc3cccnc3C)nc1)CC2` the value was “inactive”; for `O=P(O)(O)C(Cl)(Cl)P(=O)(O)O`, “inactive”.
The same measure, in the same setting: for `NC(N)=NC(=O)c1nc(Cl)c(N2CCCCCC2)nc1N` the value was “inactive”; for `CC1OC1P(=O)(O)O` (configuration not stated), “inactive”.
On the same count and under the same terms, the entry for `CCCN(CC1CC1)c1nc(C)nc(Nc2c(Cl)cc(Cl)cc2Cl)c1Cl` is “inactive”; for `NC(=S)c1ccc[n+]([C@@H]2O[C@@H](COP(=O)([O-])OP(=O)(O)OC[C@H]3O[C@@H](n4cnc5c(N)ncnc54)[C@H](OP(=O)(O)O)[C@@H]3O)C(O)C2O)c1` (some centres not stated) it is “inactive”; for `CCCCCCCC/C=C\CCCCCCCC(=O)NCCO` it is “inactive”.
For the compound `CN1CC(=O)N/C1=N/C(=O)Nc1cccc(Cl)c1`, the Potency entry is “inactive”.
Take `CN1CCc2cc(NC(=O)Nc3cccnc3)ccc21`: the Potency entry was “inactive”.
Regarding `O=Nc1ccc2oc(=O)ccc2c1`, the Potency entry was “inactive”.
Still for that read-out and setting: the entry for `Cc1cc(NC(=O)Nc2ccc3c(ccn3C)c2)sn1` is “inactive”; for `Nc1ncnc2c1ncn2[C@@H]1O[C@H](COP(=O)(O)OP(=O)(O)OP(=O)(O)OP(=O)(O)OC[C@@H]2O[C@H](n3cnc4c(N)ncnc43)[C@@H](O)[C@H]2O)[C@@H](O)[C@H]1O` it is “inactive”.
On the same count and under the same terms, for `Cc1ccc(S(=O)(=O)/C=C/C#N)cc1` the value was “inactive”; for `CSc1ccccc1N1CCN(CCCCCC(=O)NC2CCCc3ccccc32)CC1` (configuration not stated), “inactive”.
For the compound `CC(C)NC[C@H](O)COc1cccc2[nH]ccc12`, the Potency result is “inactive”.
In the case of `O=C(O)CNC(=O)C(CS)Cc1ccccc1` (configuration not stated), the Potency entry is “inactive”.
Same read-out and setting: for `NC[C@@H]1O[C@H](C23CC4CC(CC(C4)C2)C3)Cc2c1ccc(O)c2O` the value was “inactive”; for `O=C(/C=C/c1ccc(O)c(O)c1)OCCc1ccccc1`, “inactive”.
Same read-out and setting: for `CO/N=C(\C(=O)N[C@@H]1C(=O)N2C(C(=O)O)=C(COC(C)=O)CS[C@H]12)c1csc(N)n1` the value was “inactive”; for `NCC1OC(O[C@H]2[C@H](O)[C@@H](OC3C(O)C(N)CC(N)C3OC3OC(CO)C(O)C(O)C3N)O[C@@H]2CO)C(N)C(O)C1O` (some centres not stated), “inactive”.
On the same count and under the same terms, for `CN1C2CCC1CC(OC(=O)C(O)c1ccccc1)C2` (configuration not stated) the value was “inactive”.
`N#C/C(=C\c1ccc(O)c(O)c1)C(=O)c1ccc(O)c(O)c1`: the Potency entry was “inactive”.
`N#C/C(=C\c1ccc(-c2cc(Cl)ccc2Cl)o1)C(=O)Nc1cccc2ncccc12`: the Potency entry was “inactive”.
Consider `CC1CN(S(=O)(=O)c2cccc3cnccc23)CCN1` (configuration not stated), for which the Potency result was “inactive”.
Still for that read-out and setting: for `C=CC(N)CCC(=O)O` (configuration not stated) the value was “inactive”; for `CC1(C)CCC=[N+]1[O-]`, “inactive”; for `O=C(O)CC[C@@H](C(=O)O)N1C(=O)c2ccccc2C1=O`, “inactive”.

A further experiment concerns the target Single-stranded DNA cytosine deaminase (Homo sapiens) (UniProt Q9GZX7). Kind of experiment: Validation qHTS assay for inhibitors of Activation Induced Cytidine Deaminase (AID): AID signal (AID 1347429). The following applies: Recombinant AID, FRET ssDNA deamination with UDG, fluorescence; series mostly up to 115 µM. The gist of the method: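 Fluorescence at 540 nm excitation and 590 nm emission reports ssDNA cytosine deamination by AID, with UDG in the same well. Compound-treated reactions ran 4 hr at room temperature with DJC20/DJC23 substrate, followed by 30 min NaOH treatment.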
`C=CC(C)=C[C@@]1(C)SC(=O)C(C)=C1O`: the Potency result was “inactive”.
As to `CCN1/C(=C/C(C)=O)Sc2ccc(OC)cc21`, the Potency entry is “inactive”.
For `Nc1nc(SCc2ccc([N+](=O)[O-])cc2)c2ncn([C@@H]3O[C@H](CO)[C@@H](O)[C@H]3O)c2n1`, the Potency entry was “inactive”.
Still for that read-out and setting: for `CCC1C(=O)OCC1Cc1cncn1C` (configuration not stated) the value was “inactive”; for `CC(N)C(=O)OC(C)(C)Cc1ccc(Cl)cc1` (configuration not stated), “inactive”; for `CN1[C@@H](CC(=O)c2ccccc2)CCC[C@H]1C[C@H](O)c1ccccc1`, “inactive”.
Still for that read-out and setting: for `Fc1cccc(/C=N/N=C/c2cccc(F)c2)c1` the value was “inactive”; for `Cn1cc(C2=C(c3ccc(Cl)cc3Cl)C(=O)NC2=O)c2ccccc21`, “inactive”; for `Oc1cc2c(cc1O)CN(C(=S)NCCc1ccc(Cl)cc1)CCC2`, “inactive”.
On the same count and under the same terms, the entry for `Cc1cc2c(cc1Cl)N(C(=O)Nc1ccc(Oc3cccnc3C)nc1)CC2` is “inactive”; for `O=P(O)(O)C(Cl)(Cl)P(=O)(O)O` it is “inactive”.
Consider `NC(N)=NC(=O)c1nc(Cl)c(N2CCCCCC2)nc1N`, for which the Potency result is “inactive”.
In the case of `CC1OC1P(=O)(O)O` (configuration not stated), the Potency result is “inactive”.
In the case of `CCCN(CC1CC1)c1nc(C)nc(Nc2c(Cl)cc(Cl)cc2Cl)c1Cl`, the Potency result is “inactive”.
Still for that read-out and setting: the entry for `NC(=S)c1ccc[n+]([C@@H]2O[C@@H](COP(=O)([O-])OP(=O)(O)OC[C@H]3O[C@@H](n4cnc5c(N)ncnc54)[C@H](OP(=O)(O)O)[C@@H]3O)C(O)C2O)c1` (some centres not stated) is “inactive”; for `CCCCCCCC/C=C\CCCCCCCC(=O)NCCO` it is “inactive”; for `CN1CC(=O)N/C1=N/C(=O)Nc1cccc(Cl)c1` it is “inactive”.
On the same count and under the same terms, for `CN1CCc2cc(NC(=O)Nc3cccnc3)ccc21` the value was “inactive”; for `O=Nc1ccc2oc(=O)ccc2c1`, “inactive”.
Still for that read-out and setting: the entry for `Cc1cc(NC(=O)Nc2ccc3c(ccn3C)c2)sn1` is “inactive”; for `Nc1ncnc2c1ncn2[C@@H]1O[C@H](COP(=O)(O)OP(=O)(O)OP(=O)(O)OP(=O)(O)OC[C@@H]2O[C@H](n3cnc4c(N)ncnc43)[C@@H](O)[C@H]2O)[C@@H](O)[C@H]1O` it is “inactive”.
For the compound `Cc1ccc(S(=O)(=O)/C=C/C#N)cc1`, the Potency result is “inactive”.
On the same count and under the same terms, the entry for `CSc1ccccc1N1CCN(CCCCCC(=O)NC2CCCc3ccccc32)CC1` (configuration not stated) is “inactive”.
Same read-out and setting: for `CC(C)NC[C@H](O)COc1cccc2[nH]ccc12` the value was “inactive”; for `O=C(O)CNC(=O)C(CS)Cc1ccccc1` (configuration not stated), “inactive”.
The same measure, in the same setting: for `NC[C@@H]1O[C@H](C23CC4CC(CC(C4)C2)C3)Cc2c1ccc(O)c2O` the value was “inactive”.
In the case of `O=C(/C=C/c1ccc(O)c(O)c1)OCCc1ccccc1`, the Potency result was “inactive”.
The same measure, in the same setting: for `CO/N=C(\C(=O)N[C@@H]1C(=O)N2C(C(=O)O)=C(COC(C)=O)CS[C@H]12)c1csc(N)n1` the value was “inactive”; for `NCC1OC(O[C@H]2[C@H](O)[C@@H](OC3C(O)C(N)CC(N)C3OC3OC(CO)C(O)C(O)C3N)O[C@@H]2CO)C(N)C(O)C1O` (some centres not stated), “inactive”; for `CN1C2CCC1CC(OC(=O)C(O)c1ccccc1)C2` (configuration not stated), “inactive”.
The same measure, in the same setting: for `N#C/C(=C\c1ccc(O)c(O)c1)C(=O)c1ccc(O)c(O)c1` the value was “inactive”.
The same measure, in the same setting: the entry for `N#C/C(=C\c1ccc(-c2cc(Cl)ccc2Cl)o1)C(=O)Nc1cccc2ncccc12` is “inactive”.
Take `CC1CN(S(=O)(=O)c2cccc3cnccc23)CCN1` (configuration not stated): the Potency entry was “inactive”.
On the same count and under the same terms, the entry for `C=CC(N)CCC(=O)O` (configuration not stated) is “inactive”; for `CC1(C)CCC=[N+]1[O-]` it is “inactive”; for `O=C(O)CC[C@@H](C(=O)O)N1C(=O)c2ccccc2C1=O` it is “inactive”.
